PubChem BioAssay (NCI)
Compounds without any hit were thinned out: in the full panel of roughly 83,000, 20% have a hit.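 The test compound was applied at a single concentration to cells in 96-well plates for 48 hours, and percent growth was recorded.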 Values without a mark were called inactive. Activity calls are given as the source filed them. How the source made its calls: active means growth percent below 10; inactive means the rest.

Each compound was assayed on MDA-MB-468 breast (assay: NCI-60 one-dose screen, 48 h (100 = growth as untreated, 0 = no growth, -100 = all killed)). Conditions: 10 µM unless noted.

Row | SMILES | growth
1 | O=C(/C=C/CN1CCOCC1)Nc1cc2c(Nc3cccc(Cl)c3F)ncnc2cc1OCCOC(F)F | -15.3% (active)
2 | O=C(Nc1ccccc1O)c1ccc(NS(=O)(=O)c2cccc3cccnc23)cc1 | 49.8%
3 | Cc1nn(-c2ccccc2)c2c1oc(=O)c1cc(Cl)ccc12 | 98.7%
4 | COc1cc(/C=C/C(=O)c2ccc(NC(=O)CSc3nnc(-c4cc(OC)c(OC)c(OC)c4)n3-c3ccccc3)cc2)cc(OC)c1OC | 9.24% (active)
5 | CN1CCN(Cc2ccc(NC(=O)c3cncc(C#Cc4cnc5ccc(OCC6COC6)nn45)c3)cc2C(F)(F)F)CC1 | -60.7% (active)
6 | CC1(C)/C(=C\CO)C2CCC1C2 (stereo not given) | 101%
7 | CCCCCCCCCCCC1=NCCCN1CCCC | 101%
8 | CCCCCCCCCCCCCCCC(=O)OC1[C@@H](OC(=O)CCCCCCCCCCCCCCC)[C@@H](C(=O)N[C@@H](CCCCN)C(=O)OC)O[C@H]1n1cnc2c(=O)[nH]c(NC(=O)C(C)C)nc21 (stereo not given in full) | 83.1%
9 | C[n+]1cc2c3c(ccc2c2ccc4cc5c(cc4c21)OCO5)OCO3 | -93.7% (active)
10 | N#Cc1c(-c2ccc(C(F)(F)F)cc2)cc(NCC2CCS(=O)(=O)CC2)n2c1nc1ccccc12 | 78.1%
11 | O=C(COc1ccc(C2SCC(=O)N2c2ccc(F)cc2)cc1)c1ccccc1 (stereo not given) | 89.1%
12 | COc1ccc2c(c1)c(CC(=O)[Se]CC(=O)O)c(C)n2C(=O)c1ccc(Cl)cc1 | 86.9%
13 | Clc1ccc(-c2cn3cc(Cc4ccc(Cl)c(Cl)c4)sc3n2)cc1 | 80.5%
14 | N=C(N)c1ccc(-c2ccc(/C=C/c3ccccc3)s2)cc1 | -67.3% (active)
15 | C=C(C)[C@@H]1CC[C@]2(COC(=O)c3ccccc3C(=O)O)CC[C@]3(C)[C@H](CC[C@@H]4[C@@]5(C)CCCNC(C)(C)[C@@H]5CC[C@]43C)[C@@H]12 | 52%
16 | COc1cc(-c2nn(-c3cccc(NC(=O)NCCNS(=O)(=O)c4ccc(Cl)cc4)c3)cc2-c2ccncc2)ccc1Cl | -35.8% (active)
17 | COc1ccc(OC)c(/C=C/C(=O)N/N=C/c2ccc(Cl)cc2)c1 | -4.03% (active)
18 | CC1(C)CC[C@]2(C(=O)N3CCCNCC3)CC[C@]3(C)C(=CC[C@@H]4[C@@]5(C)CCC(=O)C(C)(C)[C@@H]5CC[C@]43C)[C@H]2C1 | 106%
19 | CCOC(=O)CCN(CCC(=O)OCC)c1ccccc1 | 96.6%
20 | COc1cccc(-c2nn(-c3ccccc3)cc2-c2ccnc(NCCCN)c2)c1 | 17.4%

Row | SMILES | growth
21 | Cc1cc2c(cc1C)N(C(=O)CCl)CC(=O)N2 | -12.6% (active)
22 | CCc1n(Cc2ccc3ccccc3c2)c2ccccc2[n+]1Cc1ccc2ccccc2c1 | 5.98% (active)
23 | Cn1cc(-c2csc(-c3c[nH]c4ccc(F)cc34)n2)c2cccnc21 | -22.7% (active)
24 | Cc1nc2ccccc2c(=O)n1-c1cccc(OCc2cn(-c3cccc(O)c3)nn2)c1 | 87.7%
25 | Cn1c2nc3ccccc3c-2nc2ccccc21 | 75.4%
26 | CCCCn1c(C)nc2cc(Nc3nc(Cl)nc4nc[nH]c34)ccc21 | 44.3%
27 | CC(C)(C)n1cc(-c2ccnc(NCCCNS(=O)(=O)c3cccc4ccccc34)c2)c(-c2cccc(O)c2)n1 | 10.7%
28 | Cc1c(O)c(=O)n(-c2ccccc2)n1C | 105%
29 | CCc1ccc(Oc2cn[nH]c2-c2ccc(OCCc3ccc(F)cc3)cc2O)cc1 | 105%
30 | COC(=O)c1c2c(c(C)[n+]([O-])c1C)C(=O)C(NCCN1CCOCC1)=CC2=O | 28.8%
31 | CCc1nc(N)nc(N)c1C#CC(C)c1cc(-c2ccnc(C)c2)c2oc(C)nc2c1 (stereo not given) | -20.6% (active)
32 | N#Cc1c(N)nc2c(nnn2-c2cccc(Br)c2)c1N | 92.9%
33 | O=C(Oc1cccc2ccccc12)Oc1cccc2ccccc12 | 117%
34 | COc1ccc(/C=C2\Oc3cc(OCCN4CCCC4)ccc3C2=O)c(OC)c1 | 86.5%
35 | c1ccc(CSc2ncccc2-c2nnc(SCCN3CCOCC3)o2)cc1 | 98.3%
36 | O=C1c2c(c3c4cc(Br)ccc4[nH]c3c3ccc4ccccc4c23)C(=O)N1CCN1CCCCC1 | 15%
37 | COc1ccc(OC)c(Cn2cc3c(c2-c2ccccc2)CCc2cnoc2-3)c1 | 29.7%
38 | O=C1C(Cl)C(c2ccccc2Cl)N1n1cnnc1 (stereo not given) | 106%
39 | COc1ccc(-n2c(-c3ccccc3)c(-c3ccccc3)c3c(SCC(=O)N/N=C/c4ccc(Cl)cc4)ncnc32)cc1 | 77.6%
40 | Cn1cc(-c2nc(-c3c[nH]c4ncccc34)cs2)c2cc(Br)ccc21 | 5.22% (active)
